From PubChem BioAssay (NCI)
About 79,000 compounds went through this panel and 15% of them were active in at least one assay; those are over-represented in the sample as a whole. Values without a mark were called inactive. The source made the active and inactive calls. No stated cut-off is given here; in the data, active means growth inhibition above about 70%; inactive means the rest.

How the values were obtained:
[1] = NCI Yeast Anticancer Drug Screen. Data for the rad50 strain (AID 155);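 further: 0% = growth of vehicle-only cultures of the same strain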; settings: S. cerevisiae rad50 strain growth inhibition, active compounds read high; at 50.0 µM unless noted
Summary of the method: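 Growth of the mutant yeast was measured after compound exposure and referenced to vehicle-treated cultures.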

[2] = NCI Yeast Anticancer Drug Screen. Data for the mec2-1 strain (AID 157); settings: S. cerevisiae mec2-1 strain, active compounds read high; at 50.0 µM unless noted
Summary of the method: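 Using mec2-1 yeast: add compound, measure growth, express inhibition versus vehicle-treated cultures.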

[3] = NCI Yeast Anticancer Drug Screen. Data for the sgs1 mgt1 strain (AID 161);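 further: 0% = growth of cultures given vehicle only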; settings: S. cerevisiae sgs1 mgt1 strain, active compounds read high; at 50.0 µM unless noted
Summary of the method: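 Yeast cells carrying a defined DNA-repair defect were exposed to test compounds. Growth inhibition was measured relative to vehicle-treated controls.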

[4] = NCI Yeast Anticancer Drug Screen. Data for the cln2 rad14 strain (AID 165);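 further: 0% = growth equal to vehicle treated cultures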; settings: S. cerevisiae cln2 rad14 strain, active compounds read high; at 50.0 µM unless noted
Summary of the method: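 Yeast strain cln2 rad14, bearing defects in cell cycle control and DNA repair, serves as the test system; values reflect growth inhibition compared with vehicle.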

[5] = NCI Yeast Anticancer Drug Screen. Data for the bub3 strain (AID 167); settings: S. cerevisiae bub3 mutant strain, active compounds read high; at 50.0 µM unless noted
Summary of the method: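 Whole-cell yeast assay. The mutant strain was incubated with compounds, and growth inhibition was determined by comparison with vehicle-treated cells.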

[6] = NCI Yeast Anticancer Drug Screen. Data for the mlh1 rad18 strain (AID 175); settings: S. cerevisiae mlh1 rad18 strain growth inhibition, active compounds read high; at 50.0 µM unless noted
Summary of the method: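 Steps: expose repair-defective yeast to compound; measure growth; express inhibition against vehicle-treated controls.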

SMILES	growth inhibition [1]	growth inhibition [2]	growth inhibition [3]	growth inhibition [4]	growth inhibition [5]	growth inhibition [6]
CN(Cc1ccc2nc(N)nc(N)c2c1)c1ccc(C(=O)NC(CCC(=O)O)C(=O)O)cc1 (centres undefined)	65.3%	88.8% (active)	77.8% (active)	4.7%	-24.5%	33.3%
Oc1ccccc1C1CCCC1	5.55%	-10%	-4.75%	3.7%	0.25%	-2.45%
CCCCCCN(CCCCCC)CC(O)c1cc(-c2ccc(Cl)cc2)nc2c(Cl)cccc12 (centres undefined)	-21.2%	-8.05%	18.4%	-0.35%	-9.5%	19.9%
Nc1cncnc1N	35.7%	7.25%	31.9%	16.2%	-18.6%	26.5%
O=C(O)Nc1ccc(I)cc1	-9.2%	-10.2%	1.15%	-25.9%	-4.1%	-12.4%
Cc1ccc2[nH]c(=O)[nH]c(=O)c2c1	-5.85%	-5%	-4.5%	-45.2%	-3.5%	-12.7%
CC(=O)c1c(C)cc2cc(C)cc(O)c2c1O	30.9%	17.9%	1.4%	0.6%	0.4%	29.9%
COc1cc(C(=O)O)cc(I)c1OC	-3.3%	25.1%	3.95%	-15.4%	-4.55%	-8.95%
COC1OC2COc3ccccc3OC2C2C1N2C(N)=O (centres undefined)	7.4%	0.7%	4.5%	-6.65%	-2.85%	3.8%
O=C(NC(=S)Nc1ccccc1F)c1cccc([N+](=O)[O-])c1	26.1%	77.2% (active)	79.2% (active)	11.4%	49.7%	80% (active)
CC(=O)Nc1cc(S(=O)(=O)O)cc2cc(S(=O)(=O)O)cc(O)c12	-20.9%	-13.3%	-0.05%	21.8%	15.6%	-8.2%
CCCCCO.CCCCCO.CCCCCO.CCCCCO.[Ti]	3.45%	-33%	-3.3%	8.55%	-20%	-1.65%
O=C(Nc1ccccn1)c1ccccc1Cl	1.1%	3.1%	-9.5%	4.2%	-5.9%	19.3%
CCOC(Cc1ccccc1)OCC	20.9%	19.9%	18.4%	-0.7%	10.9%	12.7%
NC1CC(=O)c2ccccc21 (centres undefined)	15.2%	4.8%	-5%	8.95%	2.75%	-37.6%
O=c1oc2c3ccc4ccccc4c3n(CCN3CCOCC3)c2c2ccccc12	19.1%	-3.6%	-29.6%	2.35%	-19.9%	-3.9%
COCCN=Cc1ccc(N(C)C)cc1	4.35%	-4.8%	-3.05%	-26.4%	7.45%	3.7%
C#CC(=O)CCC	26.6%	-5.8%	-4.7%	-1.1%	32.5%	15.6%
CN1N=C(c2ccncc2)OC1c1cccc(C(F)(F)F)c1 (centres undefined)	-63.6%	-65.9%	-32.8%	-3.6%	0.75%	-21.3%
CC(C)(C)OC(=O)COc1ccc(NC(=O)COc2ccc(Cl)c(Cl)c2)cc1	-17.4%	-22.2%	-10.2%	-28.8%	-1.8%	-8.6%

SMILES	growth inhibition [1]	growth inhibition [2]	growth inhibition [3]	growth inhibition [4]	growth inhibition [5]	growth inhibition [6]
CCOC(=O)c1c(SCc2ccccc2)nc2c3ccccc3ccn12	-18.2%	-18.6%	-29.9%	-1.15%	-20.9%	-57.5%
COc1ccccc1CN1CCCN(Cc2ccccc2OC)C1c1cccc(F)c1	0.75%	9.9%	0.65%	16.4%	6.65%	17.8%
COc1cccc(C(=O)c2ccncc2C)c1OC	-14.6%	-4.45%	9.95%	-7.95%	28%	-8.1%
Cc1c(Cl)cc(Cl)c2c1C(=O)CC(C)O2 (centres undefined)	20.4%	7.4%	-0.4%	-17.2%	-14.5%	18.8%
COC(=O)CC1CCS(=O)(=O)C1 (centres undefined)	-6.6%	6.35%	-5.7%	-37.4%	-4.4%	0%
N/C1=C/C(=O)NC(=O)c2c(c3ccccc3oc2=O)C1	-5.7%	0.9%	8.5%	5%	7.3%	-29.6%
O=C(OC1OCC(OCc2ccccc2)C(OCc2ccccc2)C1OCc1ccccc1)c1ccccc1 (centres undefined)	22.6%	-21.5%	-3.9%	-24.3%	-4.2%	-9.15%
COC(=O)C(C)(C)C(C)=O	-40%	-47.1%	-37.5%	7.5%	-26.9%	-30.4%
CC(=O)C(CCC#N)(CCC#N)C(C)=O	-18.6%	-24.6%	-4.8%	-5.95%	-1.45%	-16.1%
Cc1cc(C)cc(N(C2=NCCS2)C2=NCCS2)c1	5%	-4.55%	-2.35%	0.45%	21.9%	4.9%
C=CCN(N=O)C(=O)N(CCCCC(NC(C)=O)C(=O)NCc1ccccc1)Cc1ccccc1 (centres undefined)	-0.95%	-13.1%	-21.4%	-26.5%	-22.3%	-17.1%
N#C/C(=C\c1ccccc1)c1cccc(F)c1	28.9%	24.6%	18.2%	-4.05%	15.7%	11.4%
CC(C)(C)C1CCC2(CC1)CCN(CCCN1CCOCC1)CC2	99% (active)	98.4% (active)	98.5% (active)	97.3% (active)	98.3% (active)	97.8% (active)
CC1=Nc2cc(Cl)c(Cl)cc2N(C)/C1=C/C1=C(Cl)C(=O)c2cc3c(Cl)ccc(Cl)c3cc2C1=O	-0.05%	8.75%	13.1%	25.1%	-1.4%	20.8%
C/C(=C(/C)c1ccc(O)cc1)c1ccc(O)cc1	-9.8%	-23.8%	16.3%	9.05%	45.9%	2.7%
CC(C)(Br)C(Br)CCC(C)(Br)C(Br)CO (centres undefined)	10.9%	-0.7%	-3.8%	-12.1%	0.55%	-1.3%
CCCCN(CCCC)C(=N)c1ccccc1C	4.8%	-13.9%	10.9%	-23.6%	1.55%	-3.35%
C1=C(Nc2ccccc2)C(=Nc2ccccc2)C=C(Nc2ccccc2)C1=Nc1ccccc1	-17.2%	-4.25%	-3.1%	7.1%	1.65%	5.4%
O=C(Nc1ccc(Br)c2ccccc12)c1ccc2ccccc2c1O	-0.05%	-2.1%	-26.1%	-11.2%	-37.5%	-78.8%
